Laboratory results taken from PubChem BioAssay AID1159580 (chemical genetic matrix, 2015).
Several values for one entry are separate records, joined by “and”; a condition that tells them apart may be missing. Equal entries are not always repeated. The campaign covered roughly 5,500 compounds. About 2,000 (36%) were called active. Inconclusive results (about 18%) are left out. Rule as the data show it: active = normalized growth mostly below about 0.91 (no sharp cut-off); inconclusive = no clear call, values can overlap the other calls; inactive = mostly above about 0.92. The list shows a part of the results.

Assay: chemical genetic growth profiling, strain panel (AID 1159580);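 also: tested at 20 µM; growth read once vehicle control cultures reached saturation at 30 °C; 1 = growth at the plate median or of vehicle wells; lower values mean less growth of the strain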
Details: growth OD

Measured: normalized growth

NC1(C(=O)O)CC1
inactive: S. cerevisiae deletion strains, locus YJR075W, strain HOC1, hits give low values 0.985 | S. cerevisiae deletion strains, locus YKL009W, strain mrt4, hits give low values 1.03 | S. cerevisiae deletion strains, locus YKL068W, hits give low values 1.01 | S. cerevisiae deletion strains, locus YKL085W, strain MDH1 (second series), hits give low values 1.04 | S. cerevisiae deletion strains, locus YKL085W, strain MDH1, hits give low values 1.04 | S. cerevisiae deletion strains, locus YKL160W, strain elf1, hits give low values 1.04 | S. cerevisiae deletion strains, locus YKL190W, strain CNB1, hits give low values 1.01 | S. cerevisiae deletion strains, locus YKR001C, strain vps1, hits give low values 1.03 | S. cerevisiae deletion strains, locus YKR026C, strain gcn3, hits give low values 1.03 | S. cerevisiae deletion strains, locus YKR091W, strain srl3, hits give low values 1.03 | S. cerevisiae deletion strains, locus YLL001W, strain dnm1, hits give low values 1.01 | S. cerevisiae deletion strains, locus YLL026W, hits give low values 1.03 | S. cerevisiae deletion strains, locus YLL041C, strain sdh2, hits give low values 1.02 | S. cerevisiae deletion strains, locus YLR027C, strain aat2, hits give low values 1.02 | S. cerevisiae deletion strains, locus YLR039C, strain RIC1, hits give low values 1.04 | S. cerevisiae deletion strains, locus YLR058C, strain SHM2, hits give low values 1.01 | S. cerevisiae deletion strains, locus YLR102C, strain apc9, hits give low values 1.01 | S. cerevisiae deletion strains, locus YLR113W, strain HOG1, hits give low values 1.04 | S. cerevisiae deletion strains, locus YLR221C, strain rsa3, hits give low values 1 | S. cerevisiae deletion strains, locus YLR258W, strain gsy2, hits give low values 1.04 | S. cerevisiae deletion strains, locus YLR262C, strain YPT6 (second series), hits give low values 1.03 | S. cerevisiae deletion strains, locus YLR262C, strain YPT6, hits give low values 1.03 | S. cerevisiae deletion strains, locus YLR268W, strain sec22, hits give low values 1.02 | S. cerevisiae deletion strains, locus YLR320W, strain mms22, hits give low values 1.01 | S. cerevisiae deletion strains, locus YLR330W, strain CHS5, hits give low values 1.01 | S. cerevisiae deletion strains, locus YLR342W, strain FKS1 (second series), hits give low values 1.04 | S. cerevisiae deletion strains, locus YLR342W, strain FKS1, hits give low values 1.03 | S. cerevisiae deletion strains, locus YLR357W, strain rsc2, hits give low values 1.02 | S. cerevisiae deletion strains, locus YLR370C, strain arc18, hits give low values 1.05 | S. cerevisiae deletion strains, locus YLR371W, strain rom2, hits give low values 1.01 | S. cerevisiae deletion strains, locus YLR384C, strain iki3, hits give low values 1.01 | S. cerevisiae deletion strains, locus YLR418C, strain cdc73, hits give low values 1 | S. cerevisiae deletion strains, locus YML016C, strain PPZ1, hits give low values 1.01 | S. cerevisiae deletion strains, locus YML032C, strain rad52, hits give low values 1.04 | S. cerevisiae deletion strains, locus YML120C, strain ndi1, hits give low values 1.01 | S. cerevisiae deletion strains, locus YML124C, strain tub3, hits give low values 1.02 | S. cerevisiae deletion strains, locus YMR058W, strain fet3, hits give low values 1.03 | S. cerevisiae deletion strains, locus YMR078C, strain ctf18, hits give low values 1.03 | S. cerevisiae deletion strains, locus YMR125W, strain sto1, hits give low values 1.03 | S. cerevisiae deletion strains, locus YMR129W, hits give low values 1.02 | S. cerevisiae deletion strains, locus YMR205C, strain PFK2, hits give low values 1.03 | S. cerevisiae deletion strains, locus YMR223W, strain ubp8, hits give low values 1.03 | S. cerevisiae deletion strains, locus YMR231W, strain pep5, hits give low values 1.03 | S. cerevisiae deletion strains, locus YMR263W, strain SAP30, hits give low values 1.02 and 1 | S. cerevisiae deletion strains, locus YMR307W, strain GAS1, hits give low values 0.989 | S. cerevisiae deletion strains, locus YNL067W, strain RPL9B, hits give low values 1.02 | S. cerevisiae deletion strains, locus YNL071W, strain lat1, hits give low values 1.03 | S. cerevisiae deletion strains, locus YNL128W, strain TEP1, hits give low values 1.01 | S. cerevisiae deletion strains, locus YNL153C, strain GIM3, hits give low values 1.02 and 0.995 | S. cerevisiae deletion strains, locus YNL175C, strain NOP13, hits give low values 0.965 | S. cerevisiae deletion strains, locus YNL183C, strain NPR1, hits give low values 0.964 | S. cerevisiae deletion strains, locus YNL197C, strain WHI3, hits give low values 0.965 | S. cerevisiae deletion strains, locus YNL209W, strain ssb2, hits give low values 1.04 | S. cerevisiae deletion strains, locus YNL224C, strain SQS1, hits give low values 1.01 | S. cerevisiae deletion strains, locus YNL233W, strain BNI4, hits give low values 1 | S. cerevisiae deletion strains, locus YNL248C, strain rpa49, hits give low values 1.06 | S. cerevisiae deletion strains, locus YNL250W, strain rad50, hits give low values 1.03 | S. cerevisiae deletion strains, locus YNL271C, strain bni1, hits give low values 1.03 | S. cerevisiae deletion strains, locus YNL298W, strain CLA4, hits give low values 1.03 | S. cerevisiae deletion strains, locus YNL307C, strain MCK1, hits give low values 1.04 | S. cerevisiae deletion strains, locus YNL322C, strain KRE1 (second series), hits give low values 1.02 | S. cerevisiae deletion strains, locus YNL322C, strain KRE1, hits give low values 1.01 | S. cerevisiae deletion strains, locus YNR049C, strain mso1, hits give low values 1.01 | S. cerevisiae deletion strains, locus YNR052C, strain pop2, hits give low values 1.01 | S. cerevisiae deletion strains, locus YOL006C, strain TOP1, hits give low values 1.05 | S. cerevisiae deletion strains, locus YOL012C, strain htz1 0.791 | S. cerevisiae deletion strains, locus YOL147C, strain pex11, hits give low values 1 | S. cerevisiae deletion strains, locus YOR001W, strain rrp6, hits give low values 1.01 | S. cerevisiae deletion strains, locus YOR061W, strain CKA2, hits give low values 1.01 | S. cerevisiae deletion strains, locus YOR069W, strain VPS5, hits give low values 1 | S. cerevisiae deletion strains, locus YOR070C, strain gyp1, hits give low values 1.02 | S. cerevisiae deletion strains, locus YOR080W, strain dia2, hits give low values 1.02 | S. cerevisiae deletion strains, locus YOR083W, strain WHI5 (second series), hits give low values 0.956 | S. cerevisiae deletion strains, locus YOR083W, strain WHI5, hits give low values 1.04 | S. cerevisiae deletion strains, locus YOR106W, strain vam3, hits give low values 1.04 | S. cerevisiae deletion strains, locus YOR136W, strain idh2, hits give low values 1.02 | S. cerevisiae deletion strains, locus YOR144C, strain elg1, hits give low values 1.02 | S. cerevisiae deletion strains, locus YOR184W, strain ser1, hits give low values 1.05 | S. cerevisiae deletion strains, locus YOR231W, strain MKK1, hits give low values 1.03 | S. cerevisiae deletion strains, locus YOR265W, strain rbl2, hits give low values 1.03 | S. cerevisiae deletion strains, locus YOR270C, strain vph1, hits give low values 1.1 | S. cerevisiae deletion strains, locus YOR290C, strain snf2, hits give low values 1.06 | S. cerevisiae deletion strains, locus YOR316C, strain cot1, hits give low values 1.01 | S. cerevisiae deletion strains, locus YPL051W, strain arl3, hits give low values 1.04 | S. cerevisiae deletion strains, locus YPL055C, strain LGE1, hits give low values 1 | S. cerevisiae deletion strains, locus YPL078C, strain atp4, hits give low values 1.05 | S. cerevisiae deletion strains, locus YPL106C, strain sse1, hits give low values 1.03 | S. cerevisiae deletion strains, locus YPL240C, strain hsp82, hits give low values 1.02 | S. cerevisiae deletion strains, locus YPL241C, strain CIN2, hits give low values 0.999 and 0.995 | S. cerevisiae deletion strains, locus YPL256C, strain CLN2, hits give low values 1 | S. cerevisiae deletion strains, locus YPR119W, strain clb2, hits give low values 1 | S. cerevisiae deletion strains, locus YPR141C, strain kar3, hits give low values 1.02 | S. cerevisiae deletion strains, locus YPR163C, strain tif3, hits give low values 1.03 | S. cerevisiae deletion strains, locus YPR167C, strain met16, hits give low values 1.02 | S. cerevisiae deletion strains, strain wtn01, hits give low values 1.02 | S. cerevisiae strains, strain wild type, hits give low values 1.01
